Compound activity: PubChem, National Center for Advancing Translational Sciences (NCATS)
Abeta yeast res: A-beta toxicity reversal in yeast | yeast expressing A-beta42, growth rescue, OD600, 48 h; response scale: 0% DMSO, 100% iron-clioquinol control | AID 1347071 | 410,000 compounds, 0.063% hits | Potency, µM (doses to about 46.1 µM), hits mostly activators; further: potency means the concentration at half of the fitted maximal effect; nearly all actives have a fitted effect of over 55% in size
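Growth rescue measured by 600 nm absorbance after 48 h yeast culture at 30 C with compound. Values normalized between DMSO and an equimolar ferric chloride plus clioquinol control.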
aSyn yeast inh: inhibitors of alpha-synuclein toxicity in yeast; Yeast expressing alpha-synuclein, growth rescue, BacTiter-Glo, 24 h; Potency, µM (highest dose often 46.1 µM), for inactives: at the highest dose growth rescue (activation), actives largely listed as activators; 370,000 compounds, 0.14% hits; further: potency means the concentration at half of the fitted maximal effect; % of control where 0% means no effect; nearly all actives have a fitted effect of over 65% in size
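Screening used galactose-induced yeast with toxic alpha-synuclein levels, exposed to compound for 24 hr at 30 deg C. Cell growth, read with BacTiter-Glo luminescence, gave the measured signal.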
FUS yeast rescue: suppressors of FUS proteinopathy in yeast; Potency, µM (titrated, usually from 76.6 µM), hits mostly activators; 390,000 compounds, 0.24% hits; AID 1347120; S. cerevisiae FUS-expressing, growth rescue, OD600, 24 h;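 further: potency means the concentration at half of the fitted maximal effect; plate controls were DMSO vehicle for no effect and reference control for full effect; nearly all actives have a fitted effect of over 55% in size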
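Read-out: OD at 600 nm after 24hr at 30C, reporting rescue of FUS-induced yeast toxicity. Cells at OD 0.005 in galactose (2%) minimal medium; compounds tested in a dilution series; CP55940 titration from 92uM final as control.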
CCT chaperon mod: changes cytosolic chaperonin activity. purified chaperonin ATPase assay, HTRF ADP detection, 30 min. activity change, % (no concentration beside the values), hits read low. 360,000 compounds, 0.3% hits; in the data active means activity change below about -30%; further: on the % scale 0 is the no-effect control and ±100 the full control effect
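We incubate TRiC, 40 or 20 nM final, with library compounds at 76 uM and 10 uM ATP for 30 min at 37 °C. ADP formed is detected with Transcreener HTRF reagents after 30 min at room temperature.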
TDP43 rescue: TDP-43 toxicity inhibition in yeast; TDP-43 expressing yeast growth rescue, BacTiter-Glo, 24 h; Potency, µM (highest dose often 46.1 µM), without a hit: at the top dose growth rescue (activation), actives largely listed as activators; 410,000 compounds, 1.8% hits; AID 652104; further: potency means the concentration at half of the fitted maximal effect; % of control where 0% means no effect; nearly all actives have a fitted effect of over 50% in size
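In this qHTS, compounds that restore growth of yeast expressing TDP-43 appear as activators. Cells (OD600=0.02, galactose medium, raffinose-pregrown) are incubated with compound 24 hr at 30 deg C and growth is quantified by BacTiter-Glo.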
Mm-Cpn inhibitor: blocks the Methanococcus maripaludis chaperonin Mm-Cpn. Potency, µM (doses to about 76.9 µM), inactives show top-dose activity, negative = inhibition, hits mostly inhibitors. purified Mm-Cpn ATPase, ADP Transcreener TR-FRET. 330,000 compounds, 0.031% hits; further: potency means the concentration at half of the fitted maximal effect; on the % scale 0 is the no-effect control and ±100 the full control effect; nearly all actives have a fitted effect of over 80% in size
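ATPase turnover read by TR-FRET ADP competition (Eu cryptate antibody/ADP-d2, 665/590 nm): 10uM ATP final, 25nM Mm-CPN final, 30 min 37degC after 10-min compound preincubation, pH 7.4 Tris/KCl/MgCl2/DTT buffer.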
* marks the source's active call; other numbers are inactive results; i = inactive; ? = inconclusive; / = no result shown. Rows were chosen to be rich in hits. Some 2.3% of all compounds tested hit in one or more screens of this group. Unless noted, the call rests on the fitted dose curve; in most records, active means well fitted curve in the direction sought with a large enough effect; inconclusive means small, poorly fitted or top-dose-only effect, or another doubt; inactive means no such curve, though single readings can be large; an effect the other way counts as inactive or inconclusive.

SMILES	Abeta yeast res	aSyn yeast inh	FUS yeast rescue	CCT chaperon mod	TDP43 rescue	Mm-Cpn inhibitor
CC(/C=N/NC(=O)CSc1ccccn1)=C\c1ccc(C(C)C)cc1	i	8%	/	-3	20µM*	0%
CCOc1ccc(C(=O)OCCN(C)C)cc1	i	-4%	i	-32*	-3%	-1%
Cc1c(C(=O)NCc2ccc3c(c2)OCO3)sc(=O)n1Cc1ccc(-c2ccccc2)cc1	i	-4%	?	-1	23%	/
COc1ccc(C(=O)c2oc3ccc(OC)cc3c2N)cc1	i	1%	i	2	11µM*	-2%
COc1ccc(Cl)cc1NC(=O)CC(C)c1ccccc1 (configuration not stated)	?	-10%	?	3	13µM*	-1%
CC(=O)c1sc(=S)n(Cc2ccccc2)c1C	i	0%	i	-2	13µM*	-1%
Cc1c(C=O)c2ccccn2c1C(=O)c1ccc(F)cc1	i	16µM*	i	-2	-25%	?
COc1cccc(-c2nnc3sc(CN4CCCCC4)cn23)c1	i	/	i	/	8%	/
Cc1ccc(C(C)C)c(OCc2ccc(C(=O)N/N=C/c3cccc(O)c3O)cc2)c1	?	13µM*	i	1	13µM*	2%
COc1ccccc1-c1cc(C(=O)N2CCCc3ccccc32)no1	i	17%	i	0	?	-1%
O=C(CSc1nc2ccccc2nc1Cc1ccc(Cl)cc1)N1CCCCC1	i	/	?	/	10%	/
CC1CN(C(=O)N2CCC(C(=O)NCCCc3ccccc3)CC2)c2cc(Cl)ccc2O1 (configuration not stated)	i	/	i	/	?	/
CN(C)c1ccc(CCc2ccnc3ccccc23)cc1	/	15%	/	/	/	/
Cc1cccc(-c2csc(N3CCC(C(N)=O)CC3)n2)c1	/	/	/	/	/	-1%
COc1ccc(NC(=O)Nc2nc3c(s2)CCCC3)cc1	i	13µM*	/	-1	14µM*	0%
COc1ccc(C2C3=C(CCCC3=O)Nc3nc(SCc4ccc(C(=O)O)cc4)nn32)cc1OC (configuration not stated)	i	1%	i	0	0%	-1%
COC(=O)c1ccc(/C=N/OCC(=O)NCc2ccc(F)cc2)cc1	i	0%	i	-1	32µM*	-2%
O=C(NCCc1ccccc1)OCc1cn(Cc2cc(F)cc(F)c2)nn1	/	/	i	/	/	/
O=C(CCN1C(=O)C2C3C=CC(C3)C2C1=O)NC1CCCc2ccccc21 (configuration not stated)	i	0%	i	-1	-3%	1%
Cc1ccc(Cl)cc1NS(=O)(=O)c1ccc2c(c1)NC(=O)CCS2	i	7%	i	/	21%	/
C=CCn1c2ccccc2c(=O)c2cc(C#Cc3ccccn3)ccc21	i	-25%	i	-1	20µM*	?
O=C(NCC1CCCO1)c1ccc(COc2ccc(Cl)cc2)cc1 (configuration not stated)	i	0%	i	2	-12%	-1%
Cc1ccc(S(=O)(=O)NC(=O)c2cc(C)n(-c3ccccc3)c2C)cc1	i	-9%	i	0	?	-1%
CC1Cn2cc(C(=O)Nc3cccc(C(F)(F)F)c3)c(=O)c3c(Cl)ccc(c32)O1 (configuration not stated)	i	/	i	/	-1%	/
Cc1ccc(OCc2nc(-c3ccccn3)n[nH]2)cc1	?	?	i	4	13µM*	-1%
SMILES	Abeta yeast res	aSyn yeast inh	FUS yeast rescue	CCT chaperon mod	TDP43 rescue	Mm-Cpn inhibitor
Clc1ccc2nc(-c3ccco3)c(Cc3ccsc3)n2c1	i	17%	i	-2	-26%	/
CSc1ccccc1NC(=O)CCS(=O)(=O)c1nc(-c2ccc3c(c2)OCO3)cc(C(F)(F)F)n1	i	-4%	i	/	11µM*	/
CC(O)(c1ccc(F)c(F)c1)c1nc(-c2cnc3ccccc3c2)cs1 (configuration not stated)	i	-24%	?	3	?	/
O=C(C[n+]1csc2ccccc21)c1ccc(O)c(O)c1	/	3%	/	/	/	/
CCC1CN(C(=O)N2CCC(C(=O)N3CCN(c4cc(C)ccc4C)CC3)CC2)c2ccccc2O1 (configuration not stated)	i	/	?	/	22µM*	/
FC(F)(F)c1ccccc1Cc1c(-c2cccc(Cl)c2)nc2ccc(Br)cn12	i	5%	i	-3	18%	/
